Reference: article PMC5700166

Columns and labels:
Assay in all cases: protein-binding microarray (PBM); PBM: ~300 nM protein, 6 mM HEPES pH 7.8, 80 mM KCl, 0.5 mM EDTA, 0.5 mM EGTA, 6% glycerol, 35 ng/ul poly-dIdC, 1% milk, 1 h, room temperature; Ap Aiptasia and Nv Nematostella (sea anemones) / Co Capsaspora / Aq Amphimedon (sponge) / Dm Drosophila / Hu human; RHD is the Rel homology domain; high values mean tight binding
Details in all cases: dsDNA, one strand shown
[1] = biological target: T1, GST-Ap-NF-kB RHD (Exaiptasia pallida (Aiptasia), UniProt A0A913YAJ5 2-422)
T1 sequence: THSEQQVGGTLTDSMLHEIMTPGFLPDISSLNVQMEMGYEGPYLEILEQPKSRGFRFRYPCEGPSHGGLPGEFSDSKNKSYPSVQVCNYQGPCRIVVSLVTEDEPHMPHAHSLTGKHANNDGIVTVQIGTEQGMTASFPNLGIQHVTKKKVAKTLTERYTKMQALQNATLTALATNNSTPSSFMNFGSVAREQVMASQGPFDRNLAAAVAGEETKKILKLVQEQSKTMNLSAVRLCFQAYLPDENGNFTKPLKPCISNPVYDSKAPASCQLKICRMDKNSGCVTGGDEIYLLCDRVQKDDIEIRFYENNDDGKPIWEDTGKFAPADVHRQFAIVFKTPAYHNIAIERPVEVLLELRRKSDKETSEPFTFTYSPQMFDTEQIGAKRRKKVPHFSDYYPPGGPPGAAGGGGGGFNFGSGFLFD

[2] = biological target: T2, GST-Co-NF-kB (Capsaspora owczarzaki, UniProt F1ARL5 200-546)
T2 sequence: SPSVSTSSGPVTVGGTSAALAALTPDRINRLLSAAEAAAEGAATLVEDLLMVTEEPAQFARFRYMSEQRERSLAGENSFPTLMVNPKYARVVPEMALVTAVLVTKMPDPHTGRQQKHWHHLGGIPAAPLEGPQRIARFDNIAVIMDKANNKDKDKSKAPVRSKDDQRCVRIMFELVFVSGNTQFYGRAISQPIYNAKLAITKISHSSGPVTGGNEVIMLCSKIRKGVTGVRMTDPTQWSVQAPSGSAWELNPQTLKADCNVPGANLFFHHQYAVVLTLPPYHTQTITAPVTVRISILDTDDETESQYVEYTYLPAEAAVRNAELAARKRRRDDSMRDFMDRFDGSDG

[3] = biological target: T3, GST-Aq-NF-kB (Amphimedon queenslandica, UniProt A9Y5G7 2-389)
T3 sequence: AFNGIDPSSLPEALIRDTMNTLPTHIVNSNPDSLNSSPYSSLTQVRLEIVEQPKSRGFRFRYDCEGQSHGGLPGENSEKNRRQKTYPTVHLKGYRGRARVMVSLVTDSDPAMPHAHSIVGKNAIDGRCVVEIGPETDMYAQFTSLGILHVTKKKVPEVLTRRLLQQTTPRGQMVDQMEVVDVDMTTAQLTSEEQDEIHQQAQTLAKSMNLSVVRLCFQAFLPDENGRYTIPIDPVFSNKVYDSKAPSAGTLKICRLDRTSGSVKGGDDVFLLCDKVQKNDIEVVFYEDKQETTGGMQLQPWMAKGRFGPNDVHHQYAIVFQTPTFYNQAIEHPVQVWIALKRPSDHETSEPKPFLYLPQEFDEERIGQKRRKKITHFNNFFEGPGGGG

[4] = biological target: T4, GST-Dm-Relish (Drosophila melanogaster, UniProt Q94527 99-473)
T4 sequence: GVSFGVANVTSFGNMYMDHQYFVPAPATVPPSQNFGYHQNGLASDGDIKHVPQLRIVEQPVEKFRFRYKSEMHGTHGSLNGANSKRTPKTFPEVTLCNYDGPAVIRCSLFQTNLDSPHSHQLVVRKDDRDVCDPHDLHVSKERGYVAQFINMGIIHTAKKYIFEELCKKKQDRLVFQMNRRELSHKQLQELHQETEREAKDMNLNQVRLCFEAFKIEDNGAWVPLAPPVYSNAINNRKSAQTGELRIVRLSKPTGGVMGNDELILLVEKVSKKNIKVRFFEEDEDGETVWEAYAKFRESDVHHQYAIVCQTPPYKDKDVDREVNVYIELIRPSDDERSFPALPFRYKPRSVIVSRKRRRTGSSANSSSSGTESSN

[5] = biological target: T5, GST-Nv-NF-kB (Ser allele) (Nematostella vectensis, UniProt A7UNT2 2-411)
T5 sequence: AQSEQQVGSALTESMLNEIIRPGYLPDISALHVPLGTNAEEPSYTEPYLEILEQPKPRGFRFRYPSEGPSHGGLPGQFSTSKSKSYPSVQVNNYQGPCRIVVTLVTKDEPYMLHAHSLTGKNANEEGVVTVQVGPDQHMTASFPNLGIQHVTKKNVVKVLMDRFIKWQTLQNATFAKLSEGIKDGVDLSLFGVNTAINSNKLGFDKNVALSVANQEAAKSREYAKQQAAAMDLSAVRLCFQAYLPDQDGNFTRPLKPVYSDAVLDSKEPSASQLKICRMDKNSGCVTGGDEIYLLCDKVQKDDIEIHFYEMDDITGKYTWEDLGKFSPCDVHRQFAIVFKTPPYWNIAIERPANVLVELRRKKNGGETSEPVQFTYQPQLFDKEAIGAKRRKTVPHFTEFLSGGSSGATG

| Sequence | binding signal [1] | binding signal [2] | binding signal [3] | binding signal [4] | binding signal [5] |
| --- | --- | --- | --- | --- | --- |
| CCGATTAACATCACACCCCAACATGATGTTAATCGGGTCTTGATTCGCTTGACGCTGCTG | 1.38 z-score | 2.16 z-score | 1.02 z-score |  |  |
| CCGATTAACATCACCGGAATTCCTGATGTTAATCGGGTCTTGATTCGCTTGACGCTGCTG | 1.13 z-score | 1.36 z-score | 2.36 z-score | 3.45 z-score |  |
| CCGATTAACATCATCCGCGGGAGTGATGTTAATCGGGTCTTGATTCGCTTGACGCTGCTG | 1.05 z-score | 1.38 z-score | 1.92 z-score |  |  |
| CCGATTAACATCATTTATCCCGGTGATGTTAATCGGGTCTTGATTCGCTTGACGCTGCTG | 1.16 z-score | 2.85 z-score | 1.14 z-score | 1.77 z-score |  |
| CCGATTAACATCAAGCCCCCCCTTGATGTTAATCGGGTCTTGATTCGCTTGACGCTGCTG | 4.63 z-score | 3.04 z-score | 4.92 z-score | 4.77 z-score | 4.35 z-score |
| CCGATTAACATCAGGGCTTCCCATGATGTTAATCGGGTCTTGATTCGCTTGACGCTGCTG | 1.44 z-score | 1.01 z-score | 3.5 z-score | 8.36 z-score |  |
| CCGATTAACATCAGGGGGGGAAATGATGTTAATCGGGTCTTGATTCGCTTGACGCTGCTG | 6.79 z-score | 10.2 z-score | 5.89 z-score | 5.34 z-score | 7.98 z-score |
| CCGATTAACATCAGTACTTCCCATGATGTTAATCGGGTCTTGATTCGCTTGACGCTGCTG | 1.53 z-score | 1.42 z-score | 2.53 z-score | 9.09 z-score |  |
